Measured values from PubChem BioAssay AID1004 (SRMLSC, 2008).
Unmarked numbers belong to inactive results. The source made the active and inactive calls.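 How the source made its calls: active means viability at 10 µM of 29.74% or lower, 3 SD below the compound median; inactive means the rest.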

Experiment: viability of HCT116 lacking mutant beta-catenin – cell-based, DP diverse set, validation, pilot screen (AID 1004)
Details: HCT116 (mutant beta-catenin deleted) viability, CellTiter-Glo, 60 h; at 10 µM; hits give low values

Structure (SMILES) | viability
O=c1[nH]cnc2ccccc12 | 98.6%
CCCC[C@@H](C=O)NC(=O)[C@H](CC(C)C)NC(=O)[C@H](CC(C)C)NC(C)=O | 8.45% (active)
C/C(=C\CNc1ncnc2c1ncn2[C@@H]1O[C@H](CO)[C@@H](O)[C@H]1O)CO | 102%
COC(=O)c1cc2c(s1)-c1ccccc1OC2 | 98%
O=C(O)c1ccccc1O | 103%
O=C(O)c1cc(=O)c2c(OCC(O)COc3cccc4oc(C(=O)O)cc(=O)c34)cccc2o1 | 100%
CO[C@@H]1[C@@H](OC(N)=O)[C@@H](O)[C@H](Oc2ccc3c(O)c(NC(=O)c4ccc(O)c(CC=C(C)C)c4)c(=O)oc3c2C)OC1(C)C | 99.5%
CC12CC3(O)OC(O1)C1(COC(=O)c4ccccc4)[C@@H]3CC21O[C@@H]1O[C@H](CO)[C@@H](O)[C@H](O)[C@H]1O | 93.9%
OCCN(CCO)c1nc(N2CCCCC2)c2nc(N(CCO)CCO)nc(N3CCCCC3)c2n1 | 109%
Nc1nc2ncc(CNc3ccc(C(=O)NC(CCC(=O)O)C(=O)O)cc3)nc2c(=O)[nH]1 (stereo not given) | 95.3%
C[C@H](CS)C(=O)N1CCC[C@H]1C(=O)O | 93.8%
C[C@@H]1C(=O)O[C@@H]2CC34C5CC(C(C)(C)C)[C@]36C(O)C(=O)O[C@@H]6O[C@@]4(C(=O)O5)[C@@]12O (stereo not given in full) | 72.1%
O=C1OC(c2cc(I)c(O)c(I)c2)(c2cc(I)c(O)c(I)c2)c2ccccc21 | 97.5%
NCC(=O)N[C@@H](CCCN=C(N)N)C(=O)NCC(=O)N[C@@H](CC(=O)O)C(=O)N[C@@H](CC(N)=O)C(=O)N1CC[C@@H](C(=O)O)C1 | 95.6%
O=c1c(-c2ccc(O)cc2)coc2cc(O)cc(O)c12 | 96.7%
Cc1ccc2c(c1)C(=O)C1(O)CCN(c3ccccc3)C1=N2 (stereo not given) | 91%
COc1ccc(CCN(C)CCCN2CCc3cc(OC)c(OC)cc3CC2=O)cc1OC | 102%
O=c1[nH]c(=O)n(C2CCCO2)cc1F (stereo not given) | 94.9%
CC[N+](CC)(CC)CC(=O)Nc1c(C)cccc1C | 101%
COc1cc(CNC(=O)CCCC/C=C/C(C)C)ccc1O | 95.2%
CC(C)=CCC[C@](C)(O[C@@H]1O[C@H](CO)[C@@H](O)[C@H](O)[C@H]1O)[C@H]1CC[C@]2(C)[C@@H]1[C@H](O)C[C@@H]1[C@@]3(C)CC[C@H](O[C@@H]4O[C@H](CO)[C@@H](O)[C@H](O)[C@H]4O[C@@H]4O[C@H](CO)[C@@H](O)[C@H](O)[C@H]4O)C(C)(C)[C@@H]3[C@@H](O)C[C@]12C | 93.8%
O=C(c1ccc(OCCN2CCCCC2)cc1)c1c(-c2ccc(O)cc2)sc2cc(O)ccc12 | 86.1%
CC(=O)[C@H]1[C@H](C#N)CC2C3CC=C4C[C@@H](O)CCC4(C)C3CCC21C (stereo not given in full) | 98.1%
C/C=C1/C2C=C(C)CC1(N)c1ccc(=O)[nH]c1C2 (stereo not given) | 106%
NCCNS(=O)(=O)c1cccc2c(Cl)cccc12 | 95.7%
C=C(C)[C@H]1CC=C(CO)CC1 | 99.5%
Cc1cc(CC(=O)O)n(C)c1C(=O)c1ccc(Cl)cc1 | 98.7%
c1ccc2nc3ccccc3cc2c1 | 100%
C[C@@]12C=Cc3occc3C1CC[C@@]13C[C@@H](CCC12)[C@@](O)(CO)C3 (stereo not given in full) | 94.3%
CC1(C)OC2CC(=O)OCC23C1CC(=O)C1(C)C3CC[C@@]2(C)[C@H](c3ccoc3)OC(=O)C3OC312 (stereo not given in full) | 93%
